Assay [1] in a line: Nuclear factor erythroid 2-related factor 2/antioxidant responsive element (Nrf2/ARE) small molecule agonists: qHTS cell viability counter screen in human keratinocytes (AID 1919968; active = well fitted curve in the direction sought with a large enough effect in the repeat runs; an effect the other way counts as inactive or inconclusive; note: nearly all actives have a fitted effect of over 55% in size; note: potency is the fitted concentration of half-maximal effect). The procedure, abridged:
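In human HaCaT keratinocytes stably expressing an ARE-driven luciferase, compound exposure lasted 23 h at 37 C under 5% CO2. Viable cells are quantified with a protease-based fluorogenic reagent (CellTiter-Fluor) read 1 h after addition.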

The nature of assay [2]: Nuclear factor erythroid 2-related factor 2/antioxidant responsive element (Nrf2/ARE) small molecule agonists: luciferase reporter gene qHTS assay in human keratinocytes (AID 1919969). Note: nearly all actives have a fitted effect of over 35% in size.
Assay [3] concerns the target Gonadotropin-releasing hormone receptor (Homo sapiens) (UniProt P30968). Nature of the assay: Human gonadotropin-releasing hormone receptor (GnRHR) small molecule agonists, calcium flux assay in GnRHR-HEK293 cells (AID 1920063). Note: nearly all actives have a fitted effect of over 35% in size. Summed up: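 Intracellular calcium rise is the read-out: engineered human GnRHR HEK293 cells, dye-loaded, are exposed to DMSO-dissolved compounds and fluorescence at Ex/Em 480/540 is tracked for 3 min.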

Assay [4] deals with KiSS-1 receptor (Homo sapiens) (UniProt Q969F8). Nature of the assay: Human kisspeptin (KISS1R) small molecule agonists, calcium flux assay in KISS1R-HEK293 cells (AID 1920064; active = well fitted curve in the direction sought with a large enough effect in the repeat runs; an effect the other way counts as inactive or inconclusive). The procedure, abridged:
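Concentration-response testing used 15 concentrations in triplicate on human KISS1R-expressing HEK293 cells. Calcium-dependent fluorescence (Ex/Em 480/540) was followed kinetically for 3 min after compound transfer.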

A short description of assay [5]: G protein-coupled receptor (GPCR) small molecule agonists, calcium flux assay: HEK293 wild type cell line counter screen (AID 1920065). Summed up:
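Fluorescence intensity signals activation. After overnight (18 h) culture and a 1 h calcium dye load at 37 C, compounds are added by pin tool and the plate read at 480/540 nm for 3 min in 1 s steps.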

The nature of assay [6]: p53 small molecule agonists, cell-based qHTS assay with rat liver microsomes (AID 1963578). Summed up:
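Agonist mode in p53RE-bla reporter cells, with compounds co-incubated 16 h at 37 C alongside 0.5 mg/mL rat liver microsomes and 0.5 mg/mL NADPH (final), followed by a 2 h LiveBLAzer detection step.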

The nature of assay [7]: p53 small molecule agonists, cell-based qHTS assay with rat liver microsomes: qHTS cell viability counter screen (AID 1963580). Note: nearly all actives have a fitted effect of over 45% in size. The procedure, abridged: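 After the beta-lactamase ratio was read, CellTiter-Glo was added to the same wells and luminescence measured at 30 min; cells had been treated 16 h at 37 C with compounds, rat liver microsomes and NADPH (0.5 mg/mL final each).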

A short description of assay [8]: p53 small molecule agonists, cell-based qHTS assay: qHTS cell viability counter screen (AID 1963581). Note: nearly all actives have a fitted effect of over 45% in size. Summed up: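 Luminescence from CellTiter-Glo, reflecting ATP content, serves as the cytotoxicity measure; it is taken after the 2 h reporter substrate step in HCT-116 p53RE-bla cells dosed for 16 h at 37 C.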
The nature of assay [9]: p53 small molecule agonists, cell-based qHTS assay (AID 1963582; active = well fitted activation curve with a large enough effect in the signal ratio in the repeat runs, not every such curve was filed as active; the % refers to the signal ratio). Summed up:
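After plating, p53RE-bla cells sat 5 h in the incubator; compounds or DMSO vehicle were pinned in; a 16 h incubation at 37 C followed; FRET substrate was added and, 2 h later at RT, fluorescence was measured.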

The target in assay [10] is Muscarinic acetylcholine receptor M1 (Homo sapiens) (UniProt P11229). Nature of the assay: Cholinergic receptor muscarinic 1 (CHRM1) small molecule agonists, cell-based qHTS assay (AID 1963589). Note: nearly all actives have a fitted effect of over 35% in size. Note: potency is the fitted concentration of half-maximal effect. Summed up: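 Fluorescent calcium dye reports M1 activation in stably transfected CHO cells. Compounds, 15 concentrations, added after 1 h dye loading at 37 C; kinetic reading at 1 sec intervals.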

Assay [11] can be described thus: cAMP Responsive Elements (CRE) small molecule agonists, cell-based qHTS assay (AID 1963590). Note: potency is the fitted concentration of half-maximal effect. The procedure, abridged:
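Compound exposure lasted 3 h at 37 C/5% CO2 in CRE-bla HEK 293T cells grown in assay medium with 10% dialyzed FBS and 25 mM HEPES. Reporter signal came from LiveBLAzer B/G FRET substrate, 2 h, room temperature.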

Assay [12] is described as follows: cAMP Responsive Elements (CRE) small molecule antagonists, cell-based qHTS assay (AID 1963591; active = well fitted inhibition curve with a large enough effect in the signal ratio in the repeat runs, not every such curve was filed as active; the % refers to the signal ratio). The procedure, abridged: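 Stimulation used NKH477 at a final 0.25 uM for 3 h in compound-treated CRE-bla HEK293T cells, seeded 18 h beforehand. Reporter activity was measured with LiveBLAzer B/G FRET substrate after 2 h at room temperature.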
Assay [13] concerns the target Beta-2 adrenergic receptor (Homo sapiens) (UniProt P07550). The assay is described as follows: Adrenergic beta2 receptor (ADRB2) small molecule antagonists, cell-based qHTS assay (AID 1963592). Note: nearly all actives have a fitted effect of over 50% in size. Note: potency is the fitted concentration of half-maximal effect. The procedure, abridged:
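Assay format: CHO-ADRB2 cells, 18-20hr seeding at 37C/5% CO2, then compound plus 1nM isoproterenol agonist mix for 0.5hr RT. Homogeneous time-resolved fluorescence cAMP detection after 1hr, expressed as 665/615 nm ratio.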

Assay [14] has the same target. Nature of the assay: Adrenergic beta2 receptor (ADRB2) small molecule agonists, cell-based qHTS assay (AID 1963593).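 Note: CHO cells stably overexpressing human ADRB2.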 The procedure, abridged:
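CHO cells stably over-expressing ADRB2 were plated overnight at 37C, then dosed with compounds plus a stimulation mix containing 100uM IBMX and 25uM Ro-20-1724 for 0.5hr at room temperature. cAMP was measured by HTRF competition, 1hr.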

Assay [15] deals with D(2) dopamine receptor (Homo sapiens) (UniProt P14416). The assay is described as follows: Dopamine D2 receptor (DRD2) small molecule agonists, cell-based qHTS assay (AID 1963594). Note: nearly all actives have a fitted effect of over 35% in size. Summed up: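 HEK293 cells stably expressing human DRD2, pre-treated with PDE inhibitor Ro20-1724 (0.1 mM final) and compound 10 min at room temperature, then stimulated with NKH477 (200nM […]) for 30 min. cAMP read by HTRF (665/620 nm).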

Assay [16] shares this target. Nature of the assay: Dopamine D2 receptor (DRD2) small molecule antagonists, cell-based qHTS assay (AID 1963595; active = well fitted inhibition curve with a large enough effect in the signal ratio in the repeat runs, with a control signal flat; the % refers to the signal ratio; note: potency is the fitted concentration of half-maximal effect). Summed up: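 HEK293 cells stably expressing DRD2 were preincubated with 0.1 mM Ro20-1724, then with compound for 10 min at room temperature. Cells were stimulated with 200 nM NKH477 plus 12 nM quinpirole for 30 min, and cAMP was read by HTRF.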
For assay [17], the target named is 5-hydroxytryptamine receptor 2A (Homo sapiens) (UniProt P28223). Nature of the assay: 5-hydroxytryptamine receptor 2A (HTR2A) small molecule agonists, cell-based qHTS assay (AID 1963587). Note: nearly all actives have a fitted effect of over 30% in size. Note: potency is the fitted concentration of half-maximal effect. The procedure, abridged:
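CHO cells stably expressing human HTR2A, plated 18 h, loaded with calcium dye 1 h at 37 C. Agonist mode: compounds added and intracellular calcium fluorescence recorded kinetically for 2 min at 1 sec intervals.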

The target in assay [18] is Muscarinic acetylcholine receptor M1 (Homo sapiens) (UniProt P11229). The assay is described as follows: Cholinergic receptor muscarinic 1 (CHRM1) small molecule antagonists, cell-based qHTS assay (AID 1963588). Note: nearly all actives have a fitted effect of over 40% in size. Summed up: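 Compounds were tested at 15 concentrations in three independent runs. Dye-loaded CHRM1-CHO cells were exposed 5 min at room temperature before stimulation by acetylcholine added at 50nM. Intracellular calcium was read kinetically on FDSS for 3 min.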

A short description of assay [19]: p53 small molecule agonists, cell-based qHTS assay with human liver microsomes: qHTS cell viability counter screen (AID 1963579). Note: nearly all actives have a fitted effect of over 45% in size. Note: potency is the fitted concentration of half-maximal effect. Summed up:
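Metabolically activated exposure: compounds, human liver microsomes and NADPH (0.5 mg/mL final apiece) were added to p53RE-bla cells seeded 5 h earlier, left 16 h at 37 C, and then assessed for viability by CellTiter-Glo luminescence.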

Assay [20] concerns the target 5-hydroxytryptamine receptor 2A (Homo sapiens) (UniProt P28223). Nature of the assay: 5-hydroxytryptamine receptor 2A (HTR2A) small molecule antagonists, cell-based qHTS assay (AID 1963586). Note: nearly all actives have a fitted effect of over 45% in size. Summed up:
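CHO cells stably expressing human HTR2A were plated for 18 h at 37 C, then loaded with calcium dye for 1 h. Compounds were preincubated 5 min at room temperature before DOI (4 nM solution) was added. Kinetic fluorescence was read for 3 min.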

Each structure is given as a SMILES string. Unmarked numbers belong to inactive results. Results filed as inconclusive are left out. The source made the active and inactive calls. Unless noted, calls come from the whole dose curve.

Chain of D(2) dopamine receptor (Homo sapiens) (P14416 whole entry, looked up): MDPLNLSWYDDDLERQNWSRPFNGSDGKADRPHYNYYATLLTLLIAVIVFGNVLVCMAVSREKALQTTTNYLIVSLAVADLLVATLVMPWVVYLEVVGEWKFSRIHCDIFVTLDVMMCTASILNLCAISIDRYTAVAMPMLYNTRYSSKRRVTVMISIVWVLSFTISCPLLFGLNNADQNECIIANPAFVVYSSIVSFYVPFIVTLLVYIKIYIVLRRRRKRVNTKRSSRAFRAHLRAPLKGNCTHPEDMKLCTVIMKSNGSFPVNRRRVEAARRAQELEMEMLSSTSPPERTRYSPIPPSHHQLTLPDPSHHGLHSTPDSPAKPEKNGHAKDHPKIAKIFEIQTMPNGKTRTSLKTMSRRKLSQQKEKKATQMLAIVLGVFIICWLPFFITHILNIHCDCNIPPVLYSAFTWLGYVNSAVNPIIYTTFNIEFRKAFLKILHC
Chain of Gonadotropin-releasing hormone receptor (Homo sapiens) (P30968 whole entry, looked up): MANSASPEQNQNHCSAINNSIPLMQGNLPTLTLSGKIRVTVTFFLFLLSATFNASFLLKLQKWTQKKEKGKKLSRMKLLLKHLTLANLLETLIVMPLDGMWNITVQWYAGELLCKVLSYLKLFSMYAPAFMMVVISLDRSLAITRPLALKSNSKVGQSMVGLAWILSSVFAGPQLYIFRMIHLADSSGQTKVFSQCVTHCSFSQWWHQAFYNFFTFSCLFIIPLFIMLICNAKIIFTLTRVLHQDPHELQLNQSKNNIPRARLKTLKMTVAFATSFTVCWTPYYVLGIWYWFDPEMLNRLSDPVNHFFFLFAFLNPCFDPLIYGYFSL
Chain of KiSS-1 receptor (Homo sapiens) (Q969F8 whole entry, looked up): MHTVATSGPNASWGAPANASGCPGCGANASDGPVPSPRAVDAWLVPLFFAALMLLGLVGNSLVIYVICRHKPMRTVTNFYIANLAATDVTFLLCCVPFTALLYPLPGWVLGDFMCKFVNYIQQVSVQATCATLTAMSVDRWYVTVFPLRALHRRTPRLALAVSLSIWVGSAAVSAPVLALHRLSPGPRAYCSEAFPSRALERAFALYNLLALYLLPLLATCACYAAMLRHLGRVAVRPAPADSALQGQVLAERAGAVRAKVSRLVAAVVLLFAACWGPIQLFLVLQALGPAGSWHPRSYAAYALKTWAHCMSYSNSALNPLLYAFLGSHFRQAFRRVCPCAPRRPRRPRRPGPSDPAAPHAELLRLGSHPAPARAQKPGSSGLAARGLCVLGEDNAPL
Chain of Muscarinic acetylcholine receptor M1 (Homo sapiens) (P11229 whole entry, looked up): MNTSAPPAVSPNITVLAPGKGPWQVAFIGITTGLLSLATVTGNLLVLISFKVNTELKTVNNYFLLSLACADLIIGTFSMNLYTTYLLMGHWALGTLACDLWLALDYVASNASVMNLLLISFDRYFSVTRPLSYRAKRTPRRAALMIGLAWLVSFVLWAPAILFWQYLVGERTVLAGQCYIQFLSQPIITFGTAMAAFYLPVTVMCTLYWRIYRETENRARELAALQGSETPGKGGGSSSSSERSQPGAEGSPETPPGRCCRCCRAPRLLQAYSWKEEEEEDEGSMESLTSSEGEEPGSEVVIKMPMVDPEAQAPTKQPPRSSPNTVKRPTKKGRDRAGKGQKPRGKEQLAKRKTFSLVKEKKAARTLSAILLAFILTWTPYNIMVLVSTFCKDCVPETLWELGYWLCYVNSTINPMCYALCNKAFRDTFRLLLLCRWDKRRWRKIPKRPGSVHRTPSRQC
Chain of Beta-2 adrenergic receptor (Homo sapiens) (P07550 whole entry, looked up): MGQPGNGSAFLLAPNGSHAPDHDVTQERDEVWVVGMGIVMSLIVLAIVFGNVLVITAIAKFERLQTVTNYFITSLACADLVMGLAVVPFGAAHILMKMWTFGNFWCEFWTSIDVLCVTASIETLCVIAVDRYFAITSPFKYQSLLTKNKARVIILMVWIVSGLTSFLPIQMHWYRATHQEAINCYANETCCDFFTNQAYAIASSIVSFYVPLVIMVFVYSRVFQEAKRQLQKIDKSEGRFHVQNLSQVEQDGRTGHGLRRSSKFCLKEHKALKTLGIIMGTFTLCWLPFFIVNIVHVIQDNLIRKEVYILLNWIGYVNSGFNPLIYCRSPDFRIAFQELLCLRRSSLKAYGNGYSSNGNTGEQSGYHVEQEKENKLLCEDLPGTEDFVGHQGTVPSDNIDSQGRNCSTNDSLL
Chain of 5-hydroxytryptamine receptor 2A (Homo sapiens) (P28223 whole entry, looked up): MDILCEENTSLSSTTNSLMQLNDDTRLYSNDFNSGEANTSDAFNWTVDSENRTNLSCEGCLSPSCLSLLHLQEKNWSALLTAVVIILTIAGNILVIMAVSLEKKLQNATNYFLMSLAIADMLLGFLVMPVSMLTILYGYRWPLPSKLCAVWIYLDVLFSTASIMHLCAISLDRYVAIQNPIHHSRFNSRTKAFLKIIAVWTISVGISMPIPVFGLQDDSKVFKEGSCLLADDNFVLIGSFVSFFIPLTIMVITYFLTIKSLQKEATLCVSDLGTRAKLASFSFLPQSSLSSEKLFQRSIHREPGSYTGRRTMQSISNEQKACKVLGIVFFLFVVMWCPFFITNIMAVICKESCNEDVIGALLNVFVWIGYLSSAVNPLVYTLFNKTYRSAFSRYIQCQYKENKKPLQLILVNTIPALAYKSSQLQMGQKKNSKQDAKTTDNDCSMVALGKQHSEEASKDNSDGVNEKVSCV

With `CCc1cccc2c(CCO)c[nH]c12`, the Potency result in assay [1], in assay [2], in assay [3], in assay [4], in [5] and in assay [6] was “inactive” in each case. In addition, the Potency entry in assay [7], in [8], in assay [9], in [10], in [11] and in assay [12] was “inactive” each time. Besides, the Potency result in assay [13], in assay [14], in assay [15] and in assay [16] was “inactive” in each case.
In the case of `COc1cc(-c2ccc(=O)[nH]n2)ccc1OC(F)F`, the Potency entry in assay [1], in assay [2], in assay [3], in assay [4], in assay [5] and in assay [6] was “inactive” each time. For the same molecule, the Potency entry in assay [7], in [9], in assay [17], in assay [18], in assay [12] and in [13] was “inactive” each time. The Potency entry in assay [14], in assay [15] and in [16] was “inactive” throughout. The Potency in assay [10] was 0.0038 µM (active); in [11], 13.3 µM (active).
Regarding `N#CCCOCCOCCC#N`, the Potency result in assay [1], in assay [2], in assay [3], in [4], in assay [5] and in [19] was “inactive” in each case. The Potency result in assay [7], in assay [8], in [20], in [17], in assay [18] and in assay [10] was “inactive” each time. The Potency result in [11], in assay [12], in [13], in assay [14] and in assay [15] was “inactive” throughout.
With `Nc1nc2ccc(OC(F)(F)F)cc2s1`, the Potency entry in [1], in assay [2], in [3], in assay [4], in assay [5] and in assay [6] was “inactive” each time. The Potency entry in assay [7], in assay [8], in assay [11], in [12], in [13] and in [16] was “inactive” in each case.
`CCN(CCCc1ccccc1)CCCc1ccccc1`: the Potency result in assay [1], in [2], in assay [3], in [4], in assay [5] and in assay [6] was “inactive” each time. In addition, the Potency entry in assay [7], in assay [9], in assay [17], in [10] and in [13] was “inactive” throughout.
Turning to `CC(C)CCOCc1ccccc1`, the Potency result in assay [1], in assay [2], in assay [3], in assay [4], in [5] and in [19] was “inactive” each time. Further, the Potency entry in assay [7], in assay [8], in assay [20], in [17], in assay [18] and in [10] was “inactive” each time. For the same molecule, the Potency result in [11], in [12], in assay [13], in assay [14] and in assay [15] was “inactive” each time.
`CN(C)CCOc1ccc(/C(=C(/CCCl)c2ccccc2)c2ccccc2)cc1`: the Potency in [1] was 22.8 µM (active); in [19], 30.3 µM (active); in assay [17], 40.9 µM (active); in assay [13], 57.2 µM (active); in assay [16], 57.2 µM (active). For the same molecule, the Potency entry in assay [2], in assay [3], in assay [4], in [5], in [6] and in assay [18] was “inactive” each time. The Potency result in [10] and in assay [15] was “inactive” each time.
Regarding `CCCCCOC(=O)Nc1nc(=O)n([C@@H]2O[C@H](C)[C@@H](O)[C@H]2O)cc1F`, the Potency result in [1], in assay [2], in assay [3], in [4], in [5] and in [6] was “inactive” each time. For the same molecule, the Potency entry in assay [7], in assay [8], in [20], in [17], in assay [18] and in assay [10] was “inactive” each time. In addition, the Potency entry in [12], in assay [13], in assay [14], in [15] and in [16] was “inactive” each time.

Values taken from PubChem BioAssay (Tox21).
